High-throughput results: PubChem, National Center for Advancing Translational Sciences (NCATS)
A selection: hits, their analogues and other compounds. The true share with any hit is near 11%.
ALOX12 inhib: 12-hLO (ALOX12) enzyme inhibition. AID 1452. purified 12-hLO, xylenol orange hydroperoxide absorbance. Potency, µM (doses to about 57.1 µM), for the others: at the top dose activity change, negative = inhibition, hits mostly inhibitors. P18054. 0.12% of 150,000 active; note: potency is the fitted concentration of half-maximal effect; nearly all actives have a fitted effect of over 55% in size
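Xylenol orange chromogenic assay: hydroperoxide from 12hLO oxidises Fe(II), giving red-shifted Fe(III)-XO absorbance. Conditions: 150 nM enzyme, 40 uM arachidonic acid, 25 mM Hepes pH 7.0, 0.01% Triton X-100, 30 min, room temperature.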
IMPase inh: IMPase inhibition in cells | CHO-M1 cells, IP1 accumulation, HTRF TR-FRET ratio | inhibition (IP1 accumulation), % at 46.1 µM | 120,000 tested, under 10 active | AID 901; active = well fitted curve in the direction sought with a large enough effect in the signal ratio, not every such curve was filed as active; inconclusive = small, poorly fitted or top-dose-only effect, or a change in a side signal; inactive = no such curve, though single readings can be large or run the other way; the % refers to the signal ratio;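 note: cells stimulated with carbachol in lithium chloride buffer; plate controls were DMSO basal wells for no effect and reference inhibitor wells for full effect; higher means more IMPase inhibition seen as more IP1 and lower FRET ratio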
Target sequence (P97697 whole entry, looked up): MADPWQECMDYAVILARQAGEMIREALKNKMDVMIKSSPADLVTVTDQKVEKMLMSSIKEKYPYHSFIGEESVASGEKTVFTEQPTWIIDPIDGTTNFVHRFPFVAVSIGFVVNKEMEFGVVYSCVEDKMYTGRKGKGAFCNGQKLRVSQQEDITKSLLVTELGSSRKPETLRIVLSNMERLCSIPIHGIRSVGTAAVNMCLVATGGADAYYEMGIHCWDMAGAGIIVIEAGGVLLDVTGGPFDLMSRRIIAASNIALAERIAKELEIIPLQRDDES
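Elevated IP1 in lysates lowers TR-FRET signal (665/620 ratio and 620 channel reported). Cells were CHO-M1, given carbachol (50 uM as added) plus 50mM LiCl, pH 7.4, 30 min, 37C; compounds titrated up to 46 uM; AC50 by Hill equation.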
PNC assembly inh: blocks assembly of the perinucleolar compartment | PC3M PTB-GFP, PNC prevalence imaging, 16 h; active compounds read low | activity change (PNC), negative = inhibition, % at 10 µM | 3.1% of 140,000 active | AID 2417;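 active = readout at or below -70, meaning at least 70% loss of cells showing the perinucleolar compartment, a nuclear body marking cancer cells; inconclusive = readout between -30 and a set limit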;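 note: plate controls were DMSO wells for no effect and camptothecin positive control wells for full effect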
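Compounds are pinned in duplicate onto adhered PC3M cells stably expressing GFP-tagged PTB and incubated 16 h at 37 C. Cells are then fixed, nuclei stained with Hoechst, and PNC-positive cells counted.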
ALDH1A1 inh: blocks purified human ALDH1A1 activity. P00352. Purified ALDH1A1, NADH fluorescence, propionaldehyde substrate. Potency, µM (highest dose often 75.3 µM), for inactives: at the top dose activity, negative = inhibition, most hits filed as inhibitors. 7.3% of 220,000 active; active = well fitted inhibition curve with a large enough effect, not every such curve was filed as active; inconclusive = small, poorly fitted or top-dose-only effect, or another doubt; inactive = no such curve, though single readings can be large or run the other way;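 note: potency is the fitted concentration of half-maximal effect; plate controls were no enzyme wells and a reference inhibitor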
Target sequence (P00352 whole entry, looked up): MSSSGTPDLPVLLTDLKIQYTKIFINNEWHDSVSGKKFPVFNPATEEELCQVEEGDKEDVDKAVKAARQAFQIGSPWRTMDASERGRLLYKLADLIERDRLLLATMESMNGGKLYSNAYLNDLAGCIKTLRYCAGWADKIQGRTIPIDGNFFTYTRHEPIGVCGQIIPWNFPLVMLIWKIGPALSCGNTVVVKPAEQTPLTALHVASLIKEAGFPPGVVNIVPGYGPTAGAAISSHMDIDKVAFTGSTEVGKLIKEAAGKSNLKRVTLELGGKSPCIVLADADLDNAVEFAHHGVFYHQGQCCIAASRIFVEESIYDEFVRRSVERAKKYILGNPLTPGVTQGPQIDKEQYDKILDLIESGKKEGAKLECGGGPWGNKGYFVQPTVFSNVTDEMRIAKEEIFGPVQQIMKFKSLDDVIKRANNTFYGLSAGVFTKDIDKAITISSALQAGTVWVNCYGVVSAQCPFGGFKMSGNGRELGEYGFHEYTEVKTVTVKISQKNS
IMPase Li inh: membrane-permeable IMPase blocker, potentiated with lithium; CHO-M1 cells, IP1 TR-FRET (IP-One), carbachol + lithium; AID 1457; Potency, µM (series often up to 59.4 µM), inactives show top-dose activity, negative = IMPase inhibition, hits mostly inhibitors; 0.35% of 210,000 active;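 note: IP1 builds up when IMPase is blocked and the TR-FRET signal falls; potency is the fitted concentration of half-maximal effect; plate controls were basal vehicle for no effect and high inhibitor control for full effect; nearly all actives have a fitted effect of over 50% in size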
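Readout is a homogeneous TR-FRET IP1 immunoassay (Ex 320, Em 665 and 620), where raised cytosolic IP1 lowers signal. Cells were CHO-M1 treated 30 min at 37C with test compounds plus a little lithium; AC50 values came from Hill-equation fitting.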
HPGD inh: HPGD (human) dehydrogenase inhibition; purified HPGD, NADH fluorescence kinetic, PGE2 substrate; Potency, µM, inactives show at the top dose activity change, negative = inhibition, most hits filed as inhibitors; 4.3% of 150,000 active; active = well fitted inhibition curve with a large enough effect, not every such curve was filed as active; inconclusive = small, poorly fitted or top-dose-only effect, or another doubt; inactive = no such curve, though single readings can be large or run the other way; note: potency is the fitted concentration of half-maximal effect
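20 nM HPGD preincubated 15 min at room temperature with compound in 50 mM Tris-HCl pH 8, 0.01% Tween 20. Started with 1 mM NAD+ and 30 uM prostaglandin E2; NADH fluorescence (360/450 nm) read 5 times over 30-s intervals, last minus first.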
An asterisk follows results filed as active; ? = inconclusive; nt = no result given; [ ] = dose if it differs, or a comment. Unless noted, calls come from the whole dose curve; as a rule, active = well fitted curve in the direction sought with a large enough effect; inconclusive = small, poorly fitted or top-dose-only effect, or another doubt; inactive = no such curve, though single readings can be large; an effect the other way counts as inactive or inconclusive. Unless noted, % is set by controls: 0 for no effect and ±100 for the full control effect.

SMILES | ALOX12 inhib | IMPase inh | PNC assembly inh | ALDH1A1 inh | IMPase Li inh | HPGD inh
O=S(=O)(Nc1ccc(S(=O)(=O)Nc2nccs2)cc1)c1ccc2c(c1)OCCO2 | 2% | 0 | 2 | 13µM* | 14%[38.3 µM] | -20%
CC1=CC(=O)C2=C(C)CC[C@@H]3[C@@H](OC(=O)[C@H]3C)[C@H]12 | 4%[25.6 µM] | -2[20.6 µM] | nt | 0%[20.9 µM] | -3% | 1%
COC(=O)CN(C)C1CC(=O)N(c2ccc(Cl)cc2)C1=O (stereo not given) | -6% | -11 | 14 | 3.2µM* | 6%[38.3 µM] | -22%
CC(C)C[C@@H](CC(=O)N[C@H](CC(=O)N[C@@H]1CCCC[C@H]1C(=O)N[C@H](CC(=O)N[C@@H](CCC(=O)O)CC(=O)O)Cc1c[nH]c2ccccc12)C(C)C)NC(=O)[C@@H]1CNCC[C@H]1N | -2% | nt | nt | -15% | 10% | -7%
COc1ccc(OCC(=O)c2c(O)c3ccccc3oc2=O)cc1 | -8% | 0 | -6 | ? | 18%[38.3 µM] | 22µM*
O=C(Nc1ncccn1)c1cc([N+](=O)[O-])cc([N+](=O)[O-])c1 | 0% | nt | -9 | 5% | -4% | -10%
O=C(NC1CCCCC1)c1ccc(CNc2ccccc2)o1 | -6% | -2 | -26 | ? | -13%[38.3 µM] | -15%
CC(C)(C)c1ccc(S(=O)(=O)NCc2ccc(C(=O)N3CCCC3)cc2)cc1 | -1% | -5 | 17 | 4µM* | 14%[38.3 µM] | ?
COCCn1c(=O)cnc2cnc(OCc3ccccc3)nc21 | 5% | nt | nt | -3% | 3% | -10%
COc1ccc(Cc2nnc(NC(=O)c3c(-c4ccccc4)noc3C)s2)cc1OC | -2% | 7 | 10 | 32µM* | 12% | -26%
CC1(C)CC(=O)C/C(=N\NC(=O)C2CC2c2ccccc2)C1 (stereo not given) | nt | nt | nt | 32µM* | -2% | nt
CC1CN(C(=O)COC(=O)c2c(Cl)cccc2Cl)CC(C)O1 (stereo not given) | nt | nt | nt | -1% | 4% | nt
CCOC(=O)c1c(/N=C/c2cc(OC)cc([N+](=O)[O-])c2O)sc(C)c1C | -3% | -2 | -7 | 32µM* | 6% | -14%
COc1ccc(NC(=O)CCN2C(=O)C3C4CCC(C4)C3C2=O)cc1 (stereo not given) | 16% | nt | -21 | 13µM* | -8% | -9%
CCOC(=O)C(Cc1ccc(OC)c([N+](=O)[O-])c1)NC(=O)CCC(=O)Nc1ccc(OC)cc1 (stereo not given) | nt | nt | nt | 4.5µM* | 12% | nt
O=C(CSc1nc2ccccc2s1)N1CCCCC1 | -4% | 2 | ? | 4.5µM* | 20%[38.3 µM] | 2.8µM*
O=C(NCC1CCCO1)C(c1cccs1)N(Cc1ccccc1Cl)C(=O)c1ccc(-c2ccccc2)[nH]1 (stereo not given) | 1% | -2 | -3 | -12% | 13% | -21%
CC(=O)O[C@H](C(=O)O[C@@H]1C[C@@H](CCC[C@H]2O[C@H](C(=O)OC(C)C)CC[C@@H]2C)O[C@@H](CC#N)C1)c1ccccc1 | nt | nt | nt | -5% | 1% | -10%
O=C(Cc1ccc2c(c1)CCCC2)Nc1ccc2ccccc2c1 | -1% | nt | ? | 22µM* | 12% | ?
COc1ccc(C(=O)NNc2ccccc2)cc1 | 12% | nt | 18 | 28µM* | -4% | -18%
Cc1cc(=O)[nH]c(=S)n1-c1ccccc1 | -2% | 0 | -122* | ? | 17%[38.3 µM] | -1%
C[C@@H]1CC2C3CCC4=CC(=O)C=CC4(C)[C@@]3(F)[C@@H](O)CC2(C)[C@@]1(O)C(=O)CO (stereo not given in full) | 1%[0.00818 µM] | nt | nt | -9% | -3% | 0%
Cc1cccc(CSc2nc3c(c(=O)[nH]2)CCCC3)c1 | 2% | nt | 85 | 11% | -5% | 7.9µM*
COc1ccc(C(=O)CN2CCN(S(=O)(=O)c3cccc([N+](=O)[O-])c3)CC2)cc1OC | -8% | 4 | ? | 20µM* | -4% | ?
CCC(C)c1ccccc1NC(=O)C1CCCO1 (stereo not given) | -3% | 1 | ? | 1% | 27%[38.3 µM] | -2%
SMILES | ALOX12 inhib | IMPase inh | PNC assembly inh | ALDH1A1 inh | IMPase Li inh | HPGD inh
N=c1n(CCO)c2ccccc2n1Cc1ccccc1F | nt | 5 | nt | nt | nt | nt
Cc1cc2c(cc1C)NC(CC(=O)Nc1cccc(C)c1C)C(=O)N2 (stereo not given) | nt | -4 | nt | nt | nt | nt
Cc1ccc(C)c(NC(=O)Cn2cc(C(=O)c3cccs3)c3ccccc32)c1 | nt | -8 | nt | nt | nt | nt
O=C(O)CCc1ccc(-c2ccc(Br)cc2)n1-c1ccccc1O | nt | -4 | nt | nt | nt | nt
CCOc1ccc(NC(=O)CC2SC(=O)N(c3ccccc3)C2=O)cc1 (stereo not given) | nt | nt | nt | 7.9µM* | 1% | nt
COC(=O)CCCCC1SCC(NC(=O)OC)C1NC(=O)OC (stereo not given) | 2% | 4 | -86* | 0% | 17%[38.3 µM] | -10%
COc1ccccc1Oc1c(C)oc2c(CN(C)C)c(O)ccc2c1=O | -4% | ? | ? | ? | -13% | ?
O=C(O)c1ccccc1C(=O)NNc1ccc(Cl)cc1Cl | nt | nt | nt | 25µM* | 9% | nt
Cn1cccc1Cc1nnc(SCC(=O)Nc2ccc(Cl)cc2)n1-c1ccc(F)cc1 | -18% | 5 | ? | ? | 6% | -11%
O=C1c2ccccc2S(=O)(=O)N1CC(O)COc1ccc(Br)cc1 (stereo not given) | -25% | -3 | -106* | ? | 2%[38.3 µM] | ?
COc1ccc(-n2nc3ccc(NC(=O)c4cc5ccccc5o4)cc3n2)cc1Cl | nt | 4 | nt | nt | nt | nt
O=C1/C(=C/c2cccnc2)Oc2cc(OS(=O)(=O)c3ccc(Cl)cc3)ccc21 | -4% | -6 | ? | 1.6µM* | 7%[38.3 µM] | -23%
COc1ccc(Oc2ncc3nc(-c4ccccc4)c(=O)n(C4CC4)c3n2)cc1 | 2% | nt | nt | ? | 0% | ?
Cc1ccccc1-c1cncnc1NC1CCNCC1 | -1% | nt | nt | 2% | 4% | -7%
O=S(=O)(NCC(c1cccnc1)N1CCOCC1)c1ccccc1 (stereo not given) | nt | nt | nt | 25µM* | 0% | nt
Cc1ccc2oc3c(c(=O)c2c1)C(c1ccc(F)cc1)N(CCCN1CCOCC1)C3=O (stereo not given) | 5% | -4 | -25 | 3.5µM* | -1%[38.3 µM] | -25%
O=C(OC(C(=O)NC1CCCCC1)c1ccccc1)c1ccco1 (stereo not given) | 16% | 2 | ? | ? | 9% | ?
CCOC(=O)C1CCN(Cc2nc3ccc([N+](=O)[O-])cc3c(=O)n2-c2ccc(OC)cc2OC)CC1 | nt | nt | nt | 20µM* | 3% | nt
CC(=O)Nc1ccc(NC(=O)c2ccc(NS(=O)(=O)c3cc(C(C)(C)C)ccc3C)cc2)cc1 | nt | nt | nt | ? | 9% | nt
CC(C)Cn1cc(C(=O)NCc2cccs2)c2c3ccccc3n(C)c2c1=O | -6% | -18 | -6 | 1µM* | nt | nt
Cc1ccc2[nH]c(=O)c(C(c3nnnn3C3CCCC3)N(Cc3cccnc3)Cc3ccco3)cc2c1 (stereo not given) | -2% | 10 | 28 | 4.5µM* | 19%[38.3 µM] | -4%
COC(=O)C1=C(C)NC(=O)C1(NC(=O)c1ccncc1)C(F)(F)F (stereo not given) | nt | nt | nt | -5% | 4% | nt
Cc1ccn2c(C(=O)NN=C3CCN(C)CC3)c(C)nc2c1 | nt | nt | nt | 2.2µM* | 13% | nt
COc1ccc(S(=O)(=O)NCCCCNS(=O)(=O)c2ccc(OC)cc2)cc1 | -13% | 6 | 9 | 1.3µM* | 18%[38.3 µM] | -10%
COc1ccc(C(C#N)C2(C)OCCO2)cc1OC (stereo not given) | 0% | 3 | 18 | 11µM* | 23%[38.3 µM] | -9%
O=C(NCC1CCCO1)C1CCN(S(=O)(=O)c2ccccc2)CC1 (stereo not given) | nt | nt | nt | 2% | 1% | nt
Cc1ccc(-n2cccc2/C=C2\C(=N)N3N=C(C(C)C)SC3=NC2=O)cc1 | nt | nt | nt | 16µM* | 4% | nt
